Measured values from the supplement of paper PMC11732987, “Enantioselective OTUD7B fragment discovery through chemoproteomics screening and high-throughput optimisation” (Communications Chemistry, 2025).

Key:
Assay in all cases: log2 ratio of Biotin-Ahx-Ub-VS probe labelling (fragment/DMSO); higher = less target engagement (more negative = stronger competition), active = hit call of the paper (q ≤ 0.05, log2 ratio ≤ -1)
Conditions in all cases: compound concentration: 200 uM; treatment time: 3 h
[1] = molecular target: T1, USP42 (UniProt Q9H9J4)
T1 sequence (whole entry): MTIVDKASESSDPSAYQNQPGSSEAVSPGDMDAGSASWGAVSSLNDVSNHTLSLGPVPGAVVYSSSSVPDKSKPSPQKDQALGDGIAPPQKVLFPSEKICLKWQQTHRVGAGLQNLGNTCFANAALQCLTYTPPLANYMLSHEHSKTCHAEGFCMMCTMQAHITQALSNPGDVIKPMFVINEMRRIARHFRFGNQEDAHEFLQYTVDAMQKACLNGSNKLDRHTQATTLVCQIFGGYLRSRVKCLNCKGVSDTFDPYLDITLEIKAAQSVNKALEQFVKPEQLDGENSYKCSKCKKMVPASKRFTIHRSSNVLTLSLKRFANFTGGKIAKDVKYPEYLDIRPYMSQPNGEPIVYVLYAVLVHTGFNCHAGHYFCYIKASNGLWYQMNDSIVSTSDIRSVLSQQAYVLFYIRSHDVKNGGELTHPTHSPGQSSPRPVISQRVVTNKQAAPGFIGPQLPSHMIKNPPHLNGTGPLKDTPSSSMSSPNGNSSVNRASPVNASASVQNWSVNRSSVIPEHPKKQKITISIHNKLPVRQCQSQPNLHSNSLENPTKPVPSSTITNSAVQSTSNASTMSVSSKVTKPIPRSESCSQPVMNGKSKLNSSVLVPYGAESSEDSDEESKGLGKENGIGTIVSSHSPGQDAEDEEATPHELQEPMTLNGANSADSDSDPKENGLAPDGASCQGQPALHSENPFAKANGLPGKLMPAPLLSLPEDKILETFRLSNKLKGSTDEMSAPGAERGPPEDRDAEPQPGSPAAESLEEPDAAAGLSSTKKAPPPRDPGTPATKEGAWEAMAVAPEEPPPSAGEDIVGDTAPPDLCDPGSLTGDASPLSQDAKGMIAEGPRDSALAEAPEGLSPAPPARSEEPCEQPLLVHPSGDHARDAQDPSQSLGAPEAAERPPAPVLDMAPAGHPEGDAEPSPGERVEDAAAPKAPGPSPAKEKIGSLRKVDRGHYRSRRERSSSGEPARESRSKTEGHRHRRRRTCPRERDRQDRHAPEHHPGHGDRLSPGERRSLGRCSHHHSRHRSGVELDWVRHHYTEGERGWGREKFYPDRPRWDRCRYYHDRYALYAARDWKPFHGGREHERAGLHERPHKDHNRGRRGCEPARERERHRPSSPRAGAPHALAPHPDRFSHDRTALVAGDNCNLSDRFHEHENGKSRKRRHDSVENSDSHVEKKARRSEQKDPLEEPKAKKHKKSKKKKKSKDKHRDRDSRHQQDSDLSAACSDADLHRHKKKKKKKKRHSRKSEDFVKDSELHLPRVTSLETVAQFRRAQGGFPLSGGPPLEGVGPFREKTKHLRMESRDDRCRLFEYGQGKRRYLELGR
Procedure, shortened: (§1)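 HEK293T lysate (495 µg per sample, in Tris/CHAPS/IGEPAL buffer with protease inhibitors) was treated in triplicate with fragment at 200 µM or with DMSO for 3 h. It was then treated with Biotin-Ahx-Ub-VS (0.5 µM final) for 1 h. Labelled DUBs were NeutrAvidin-enriched, digested with LysC and trypsin, and run by diaPASEF LC-MS/MS. Spectronaut label-free quantities were global-median-normalised. Values are average log2 ratios fragment/DMSO by unpaired t-test, using proteins with ≥2 unique peptides.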

[2] = molecular target: USP46 (UniProt P62068)
Sequence of USP46 (P62068 whole entry): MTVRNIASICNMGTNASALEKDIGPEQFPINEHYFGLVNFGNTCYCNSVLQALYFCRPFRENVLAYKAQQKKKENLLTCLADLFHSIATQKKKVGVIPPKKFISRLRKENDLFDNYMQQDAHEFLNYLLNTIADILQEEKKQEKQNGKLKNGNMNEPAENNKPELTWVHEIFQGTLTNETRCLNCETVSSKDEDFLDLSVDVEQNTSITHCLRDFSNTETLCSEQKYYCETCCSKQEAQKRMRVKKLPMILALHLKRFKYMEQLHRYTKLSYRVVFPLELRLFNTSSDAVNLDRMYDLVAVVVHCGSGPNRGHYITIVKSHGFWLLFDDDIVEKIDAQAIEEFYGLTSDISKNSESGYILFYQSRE
Procedure, shortened: as §1

[3] = molecular target: T2, USP47 (UniProt Q96K76)
T2 sequence (whole entry): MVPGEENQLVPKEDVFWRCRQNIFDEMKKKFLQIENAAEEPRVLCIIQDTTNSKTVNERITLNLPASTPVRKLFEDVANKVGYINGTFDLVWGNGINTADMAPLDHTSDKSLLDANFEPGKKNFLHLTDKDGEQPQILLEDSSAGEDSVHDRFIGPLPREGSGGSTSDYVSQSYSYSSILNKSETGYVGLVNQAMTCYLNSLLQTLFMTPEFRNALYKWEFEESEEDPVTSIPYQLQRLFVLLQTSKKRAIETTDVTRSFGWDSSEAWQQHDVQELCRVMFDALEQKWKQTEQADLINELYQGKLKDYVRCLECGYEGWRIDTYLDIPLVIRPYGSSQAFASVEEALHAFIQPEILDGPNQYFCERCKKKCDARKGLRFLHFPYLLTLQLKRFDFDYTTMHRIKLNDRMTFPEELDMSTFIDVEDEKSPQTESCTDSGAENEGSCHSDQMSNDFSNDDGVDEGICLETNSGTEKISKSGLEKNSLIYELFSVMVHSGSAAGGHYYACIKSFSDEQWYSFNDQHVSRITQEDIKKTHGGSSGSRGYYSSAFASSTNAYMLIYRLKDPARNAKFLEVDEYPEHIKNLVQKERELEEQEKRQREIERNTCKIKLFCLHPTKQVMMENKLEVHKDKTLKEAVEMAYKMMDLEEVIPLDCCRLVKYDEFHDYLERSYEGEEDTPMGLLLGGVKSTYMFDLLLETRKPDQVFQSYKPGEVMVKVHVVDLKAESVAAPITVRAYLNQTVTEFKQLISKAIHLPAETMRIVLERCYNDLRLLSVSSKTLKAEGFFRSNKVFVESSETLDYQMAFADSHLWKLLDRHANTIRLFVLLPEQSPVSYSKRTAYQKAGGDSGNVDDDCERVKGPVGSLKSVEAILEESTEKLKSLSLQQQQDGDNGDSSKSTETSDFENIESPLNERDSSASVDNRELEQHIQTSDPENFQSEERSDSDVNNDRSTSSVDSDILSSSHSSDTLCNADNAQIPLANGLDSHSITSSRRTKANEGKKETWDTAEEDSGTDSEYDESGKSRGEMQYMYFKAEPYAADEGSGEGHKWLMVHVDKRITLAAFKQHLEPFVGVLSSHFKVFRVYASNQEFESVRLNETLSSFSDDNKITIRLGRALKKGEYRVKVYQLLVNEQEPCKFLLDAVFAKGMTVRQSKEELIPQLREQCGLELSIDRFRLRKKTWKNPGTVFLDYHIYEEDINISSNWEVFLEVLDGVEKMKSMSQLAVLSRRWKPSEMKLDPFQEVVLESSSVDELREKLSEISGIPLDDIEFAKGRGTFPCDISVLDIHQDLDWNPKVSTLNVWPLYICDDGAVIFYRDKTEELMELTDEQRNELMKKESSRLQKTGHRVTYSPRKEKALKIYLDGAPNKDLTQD
Procedure, shortened: as §1

[4] = molecular target: T3, USP48 (UniProt Q86UV5)
T3 sequence (whole entry): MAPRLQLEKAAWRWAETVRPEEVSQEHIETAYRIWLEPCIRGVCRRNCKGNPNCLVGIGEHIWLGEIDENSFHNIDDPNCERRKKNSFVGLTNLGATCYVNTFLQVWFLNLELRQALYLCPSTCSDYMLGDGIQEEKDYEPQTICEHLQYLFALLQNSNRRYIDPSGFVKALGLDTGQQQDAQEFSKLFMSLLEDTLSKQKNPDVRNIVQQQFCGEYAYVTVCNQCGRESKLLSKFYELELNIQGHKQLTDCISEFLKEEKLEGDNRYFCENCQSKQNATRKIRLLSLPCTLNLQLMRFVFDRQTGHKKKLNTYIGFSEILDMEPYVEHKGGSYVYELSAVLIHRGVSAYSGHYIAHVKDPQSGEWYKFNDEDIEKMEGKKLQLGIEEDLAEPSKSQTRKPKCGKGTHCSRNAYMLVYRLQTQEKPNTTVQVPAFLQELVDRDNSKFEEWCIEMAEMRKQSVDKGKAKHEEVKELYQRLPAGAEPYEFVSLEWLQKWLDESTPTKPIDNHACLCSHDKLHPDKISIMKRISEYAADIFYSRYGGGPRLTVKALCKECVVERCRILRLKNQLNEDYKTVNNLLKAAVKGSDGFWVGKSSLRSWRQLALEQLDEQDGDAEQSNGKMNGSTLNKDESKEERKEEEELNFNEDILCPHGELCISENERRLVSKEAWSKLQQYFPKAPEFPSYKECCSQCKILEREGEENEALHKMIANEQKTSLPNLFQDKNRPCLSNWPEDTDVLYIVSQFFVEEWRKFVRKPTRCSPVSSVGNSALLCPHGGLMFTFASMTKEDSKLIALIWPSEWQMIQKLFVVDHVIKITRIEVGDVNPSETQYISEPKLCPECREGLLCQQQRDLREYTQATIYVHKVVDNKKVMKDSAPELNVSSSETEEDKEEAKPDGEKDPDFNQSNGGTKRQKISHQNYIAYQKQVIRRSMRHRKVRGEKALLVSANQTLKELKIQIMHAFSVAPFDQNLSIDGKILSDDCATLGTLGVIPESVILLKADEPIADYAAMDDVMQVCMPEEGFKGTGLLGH
Procedure, shortened: as §1

[5] = molecular target: T4, USP5 (UniProt P45974)
T4 sequence (whole entry): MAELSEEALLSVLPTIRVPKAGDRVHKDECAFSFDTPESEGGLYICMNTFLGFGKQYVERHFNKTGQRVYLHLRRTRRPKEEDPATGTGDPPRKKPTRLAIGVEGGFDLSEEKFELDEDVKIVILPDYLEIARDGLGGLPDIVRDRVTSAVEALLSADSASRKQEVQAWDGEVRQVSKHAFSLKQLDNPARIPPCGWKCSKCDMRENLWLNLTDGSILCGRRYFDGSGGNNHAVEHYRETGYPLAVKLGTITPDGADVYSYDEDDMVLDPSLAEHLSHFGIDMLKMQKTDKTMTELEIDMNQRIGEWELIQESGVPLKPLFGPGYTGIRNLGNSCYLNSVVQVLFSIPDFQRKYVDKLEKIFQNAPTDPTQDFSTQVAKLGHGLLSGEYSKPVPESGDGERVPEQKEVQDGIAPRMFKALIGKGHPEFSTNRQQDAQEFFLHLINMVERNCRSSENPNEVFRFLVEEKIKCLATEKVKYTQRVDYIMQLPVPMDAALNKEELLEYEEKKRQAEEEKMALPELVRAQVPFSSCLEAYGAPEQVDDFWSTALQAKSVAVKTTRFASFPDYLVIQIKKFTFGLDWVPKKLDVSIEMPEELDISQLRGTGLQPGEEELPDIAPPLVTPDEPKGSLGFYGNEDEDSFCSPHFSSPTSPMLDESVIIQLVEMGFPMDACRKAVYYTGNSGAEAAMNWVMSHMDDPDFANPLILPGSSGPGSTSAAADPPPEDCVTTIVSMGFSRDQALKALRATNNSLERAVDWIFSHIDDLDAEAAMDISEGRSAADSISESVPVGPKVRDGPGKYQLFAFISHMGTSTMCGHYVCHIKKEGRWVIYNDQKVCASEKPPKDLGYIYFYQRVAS
Procedure, shortened: as §1

[6] = molecular target: USP54 (UniProt Q70EL1)
Sequence of USP54 (Q70EL1 whole entry): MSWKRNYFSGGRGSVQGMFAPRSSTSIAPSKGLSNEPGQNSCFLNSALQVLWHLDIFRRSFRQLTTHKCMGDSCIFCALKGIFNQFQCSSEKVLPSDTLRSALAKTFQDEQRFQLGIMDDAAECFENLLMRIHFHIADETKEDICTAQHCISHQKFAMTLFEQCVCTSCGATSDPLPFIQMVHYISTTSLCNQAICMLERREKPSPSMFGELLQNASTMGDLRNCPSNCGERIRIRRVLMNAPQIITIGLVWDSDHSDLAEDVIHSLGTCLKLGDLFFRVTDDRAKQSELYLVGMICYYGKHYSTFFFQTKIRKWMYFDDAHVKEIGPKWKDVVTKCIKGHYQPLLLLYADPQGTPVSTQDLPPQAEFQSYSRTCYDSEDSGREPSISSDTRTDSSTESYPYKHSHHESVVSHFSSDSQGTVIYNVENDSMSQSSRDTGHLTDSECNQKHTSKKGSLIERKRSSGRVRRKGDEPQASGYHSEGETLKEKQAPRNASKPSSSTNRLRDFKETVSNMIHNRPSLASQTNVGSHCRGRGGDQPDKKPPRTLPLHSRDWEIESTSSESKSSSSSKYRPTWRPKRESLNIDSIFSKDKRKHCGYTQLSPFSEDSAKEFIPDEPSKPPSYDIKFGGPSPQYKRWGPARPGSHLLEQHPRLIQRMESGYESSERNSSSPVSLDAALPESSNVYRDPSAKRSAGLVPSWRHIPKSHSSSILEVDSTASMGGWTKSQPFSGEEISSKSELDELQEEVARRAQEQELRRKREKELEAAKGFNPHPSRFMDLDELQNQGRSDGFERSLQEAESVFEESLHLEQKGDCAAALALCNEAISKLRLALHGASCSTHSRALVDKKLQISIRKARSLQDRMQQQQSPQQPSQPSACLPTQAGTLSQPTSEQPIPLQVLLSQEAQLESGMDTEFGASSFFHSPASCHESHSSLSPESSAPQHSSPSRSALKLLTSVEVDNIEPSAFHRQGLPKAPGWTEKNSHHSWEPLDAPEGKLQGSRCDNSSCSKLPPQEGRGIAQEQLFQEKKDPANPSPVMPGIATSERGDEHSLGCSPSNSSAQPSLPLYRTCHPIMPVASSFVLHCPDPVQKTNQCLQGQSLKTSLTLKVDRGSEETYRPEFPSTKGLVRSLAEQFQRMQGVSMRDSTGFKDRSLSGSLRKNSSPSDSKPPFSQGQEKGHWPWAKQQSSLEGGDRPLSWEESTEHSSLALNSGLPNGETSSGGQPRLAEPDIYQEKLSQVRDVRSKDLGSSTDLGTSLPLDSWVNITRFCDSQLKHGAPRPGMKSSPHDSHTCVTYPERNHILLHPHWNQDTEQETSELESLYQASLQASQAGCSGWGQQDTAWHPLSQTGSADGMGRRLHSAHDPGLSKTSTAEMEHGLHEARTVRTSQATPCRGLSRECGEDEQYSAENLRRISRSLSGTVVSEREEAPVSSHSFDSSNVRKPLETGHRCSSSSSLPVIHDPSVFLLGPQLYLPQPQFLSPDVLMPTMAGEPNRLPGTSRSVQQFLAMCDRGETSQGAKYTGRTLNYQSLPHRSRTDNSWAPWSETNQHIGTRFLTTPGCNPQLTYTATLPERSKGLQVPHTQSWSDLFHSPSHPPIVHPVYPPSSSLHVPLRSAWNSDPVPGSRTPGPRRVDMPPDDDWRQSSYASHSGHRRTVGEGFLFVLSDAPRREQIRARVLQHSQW
Procedure, shortened: as §1

[7] = molecular target: USP7 (UniProt Q93009)
Sequence of USP7 (Q93009 whole entry, looked up): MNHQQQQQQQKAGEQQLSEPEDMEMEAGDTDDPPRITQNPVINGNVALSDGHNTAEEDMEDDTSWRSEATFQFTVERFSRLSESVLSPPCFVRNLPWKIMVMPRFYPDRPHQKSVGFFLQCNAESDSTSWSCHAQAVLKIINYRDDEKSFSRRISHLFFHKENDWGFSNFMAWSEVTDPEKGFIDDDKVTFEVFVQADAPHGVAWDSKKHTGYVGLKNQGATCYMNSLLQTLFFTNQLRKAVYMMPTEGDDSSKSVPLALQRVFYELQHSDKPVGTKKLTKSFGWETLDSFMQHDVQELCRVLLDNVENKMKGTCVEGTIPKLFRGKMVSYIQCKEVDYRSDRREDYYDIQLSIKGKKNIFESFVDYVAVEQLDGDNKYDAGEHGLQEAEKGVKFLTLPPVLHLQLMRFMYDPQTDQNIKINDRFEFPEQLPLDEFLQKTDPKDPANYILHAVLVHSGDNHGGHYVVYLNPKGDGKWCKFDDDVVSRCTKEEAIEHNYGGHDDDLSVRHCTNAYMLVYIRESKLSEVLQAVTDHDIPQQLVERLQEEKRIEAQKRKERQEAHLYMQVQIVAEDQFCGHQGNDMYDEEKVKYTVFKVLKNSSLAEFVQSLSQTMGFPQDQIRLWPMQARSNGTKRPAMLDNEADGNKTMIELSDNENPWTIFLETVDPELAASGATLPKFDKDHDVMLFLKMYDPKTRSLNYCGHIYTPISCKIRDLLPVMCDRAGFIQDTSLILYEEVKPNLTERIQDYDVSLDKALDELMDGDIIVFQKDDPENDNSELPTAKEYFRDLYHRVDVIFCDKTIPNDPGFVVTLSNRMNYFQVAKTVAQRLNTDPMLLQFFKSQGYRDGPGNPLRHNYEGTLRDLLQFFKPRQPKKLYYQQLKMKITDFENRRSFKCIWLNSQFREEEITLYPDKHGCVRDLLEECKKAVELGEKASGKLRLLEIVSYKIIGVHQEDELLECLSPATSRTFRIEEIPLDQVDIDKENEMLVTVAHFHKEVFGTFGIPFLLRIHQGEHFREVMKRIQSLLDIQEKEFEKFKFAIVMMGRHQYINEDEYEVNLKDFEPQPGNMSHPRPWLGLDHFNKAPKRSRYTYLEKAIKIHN
Procedure, shortened: as §1

[8] = molecular target: T5, USP8 (UniProt P40818)
T5 sequence (whole entry): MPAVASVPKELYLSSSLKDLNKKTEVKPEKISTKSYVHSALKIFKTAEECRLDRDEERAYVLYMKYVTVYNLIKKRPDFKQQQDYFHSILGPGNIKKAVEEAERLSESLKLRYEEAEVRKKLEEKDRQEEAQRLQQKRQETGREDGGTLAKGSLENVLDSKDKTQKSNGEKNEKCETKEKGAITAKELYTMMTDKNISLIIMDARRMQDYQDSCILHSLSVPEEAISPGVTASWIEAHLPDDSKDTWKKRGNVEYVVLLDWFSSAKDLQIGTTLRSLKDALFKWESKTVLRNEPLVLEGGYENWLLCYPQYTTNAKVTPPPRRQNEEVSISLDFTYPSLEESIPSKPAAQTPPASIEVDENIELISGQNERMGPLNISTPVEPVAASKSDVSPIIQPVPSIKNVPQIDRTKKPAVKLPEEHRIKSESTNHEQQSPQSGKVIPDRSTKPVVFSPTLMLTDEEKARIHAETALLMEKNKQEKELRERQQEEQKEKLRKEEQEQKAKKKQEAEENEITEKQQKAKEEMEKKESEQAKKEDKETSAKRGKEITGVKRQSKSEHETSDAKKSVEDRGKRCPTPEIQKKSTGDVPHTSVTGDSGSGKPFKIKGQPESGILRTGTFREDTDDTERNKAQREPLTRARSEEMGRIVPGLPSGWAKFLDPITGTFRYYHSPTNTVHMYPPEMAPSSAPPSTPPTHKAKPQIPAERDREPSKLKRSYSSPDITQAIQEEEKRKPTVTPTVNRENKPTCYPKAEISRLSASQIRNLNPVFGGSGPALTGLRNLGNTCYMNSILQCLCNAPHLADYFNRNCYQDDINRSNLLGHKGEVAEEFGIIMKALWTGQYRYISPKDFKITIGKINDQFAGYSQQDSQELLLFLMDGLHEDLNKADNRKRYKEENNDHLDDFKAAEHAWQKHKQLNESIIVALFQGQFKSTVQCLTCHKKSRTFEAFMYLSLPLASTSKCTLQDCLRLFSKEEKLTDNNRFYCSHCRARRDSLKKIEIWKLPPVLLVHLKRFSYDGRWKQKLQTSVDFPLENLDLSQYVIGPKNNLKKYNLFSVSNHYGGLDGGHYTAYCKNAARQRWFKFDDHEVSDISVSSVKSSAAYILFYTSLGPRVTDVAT
Procedure, shortened: as §1

Measured: log2 ratio of Biotin-Ahx-Ub-VS probe labelling

O=C(CCl)NCCC1COCCO1 (stereo not drawn)
inactive: [1] 0.357 | [2] -0.000444 | [3] -0.101 | [4] -0.171 | [5] -0.0923 | [6] 0.157 | [7] -0.157 | [8] -0.26
